Values joined by “and” are separate entries in the source; they are usually repeats but may differ in a detail not shown here. Identical values can stand only once. About 2,000 (36%) of roughly 5,500 compounds were called active. Roughly 18% stayed inconclusive and do not appear here. No stated cut-off is given here; in the data, active means normalized growth mostly below about 0.91 (no sharp cut-off); inconclusive means no clear call, values can overlap the other calls; inactive means mostly above about 0.92. Some of the results follow.
Assay: chemical genetic growth profiling, strain panel (AID 1159580);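 further: tested at 20 µM; growth read once vehicle control cultures reached saturation at 30 °C; 1 = growth at the plate median or of vehicle wells; lower values mean less growth of the strain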
Conditions: S. cerevisiae deletion strains, growth OD

Measured: normalized growth

C[C@]12CCC(=O)C=C1CCC1C2[C@@H](O)C[C@@]2(C)C1CC[C@]2(O)C(=O)CO (stereo partly drawn)
inactive: locus YAL013W, strain DEP1, active compounds read low 1.02 | locus YAL021C, strain ccr4, active compounds read low 0.984 | locus YAL026C, strain drs2, active compounds read low 0.994 | locus YAL030W, strain snc1, active compounds read low 1.01 | locus YBL061C, strain skt5, active compounds read low 0.987 | locus YBR009C, strain hhf1, active compounds read low 1 | locus YBR021W, strain FUR4, active compounds read low 1.01 | locus YBR023C, strain chs3, active compounds read low 0.979 | locus YBR171W, strain sec66, active compounds read low 0.975 | locus YBR229C, strain ROT2, active compounds read low 1.02 | locus YBR231C, strain swc5, active compounds read low 1 | locus YBR279W, strain paf1, active compounds read low 0.98 | locus YCL011C, strain gbp2, active compounds read low 0.979 | locus YCL016C, strain dcc1, active compounds read low 0.971 | locus YCL029C, strain bik1, active compounds read low 0.995 | locus YCL069W, strain vba3, active compounds read low 1 | locus YCR088W, strain abp1, active compounds read low 0.993 | locus YDL005C, strain med2, active compounds read low 0.99 | locus YDL035C, strain GPR1, active compounds read low 1.02 | locus YDL040C, strain nat1, active compounds read low 1.01 | locus YDL074C, strain BRE1, active compounds read low 1.02 | locus YDL101C, strain DUN1, active compounds read low 1.02 | locus YDL185W, strain tfp1, active compounds read low 1 | locus YDL192W, strain arf1, active compounds read low 0.99 | locus YDR001C, strain nth1, active compounds read low 1 | locus YDR069C, strain doa4, active compounds read low 0.993 | locus YDR101C, strain arx1, active compounds read low 0.974 | locus YDR137W, strain rgp1, active compounds read low 1.01 | locus YDR159W, strain sac3, active compounds read low 0.948 | locus YDR162C, strain NBP2, active compounds read low 1.02 | locus YDR195W, strain ref2 0.974 | locus YDR297W, strain sur2, active compounds read low 1 | locus YDR318W, strain mcm21, active compounds read low 1 | locus YDR334W, strain swr1, active compounds read low 0.981 | locus YDR335W, strain msn5, active compounds read low 0.987 | locus YDR388W, active compounds read low 0.991 | locus YDR392W, strain spt3, active compounds read low 0.899 | locus YDR502C, strain sam2, active compounds read low 1.01 | locus YEL003W, strain gim4, active compounds read low 1.01 | locus YEL037C, strain rad23, active compounds read low 1 | locus YEL061C, strain CIN8 (second series), active compounds read low 0.991 | locus YEL061C, strain CIN8, active compounds read low 1.01 | locus YER015W, strain faa2, active compounds read low 0.996 | locus YER016W, strain bim1, active compounds read low 0.99 | locus YER110C, active compounds read low 0.989 | locus YER111C, strain swi4, active compounds read low 0.981 | locus YER155C, strain BEM2 (second series), active compounds read low 1.01 | locus YER155C, strain BEM2, active compounds read low 1.01 | locus YER167W, strain BCK2, active compounds read low 1.01 | locus YFR010W, strain ubp6, active compounds read low 1.01 | locus YGL078C, strain dbp3, active compounds read low 0.984 | locus YGL086W, strain mad1, active compounds read low 0.988 | locus YGL167C, strain pmr1, active compounds read low 0.987 | locus YGL173C, strain kem1, active compounds read low 0.975 | locus YGL227W, strain vid30, active compounds read low 0.981 | locus YGL240W, strain doc1, active compounds read low 0.971 | locus YGL248W, strain PDE1, active compounds read low 1.02 | locus YGL253W, strain hxk2, active compounds read low 0.99 | locus YGR078C, strain PAC10, active compounds read low 1.03 | locus YGR135W, strain pre9, active compounds read low 1.01 | locus YGR229C, strain SMI1, active compounds read low 1.02 | locus YGR252W, strain gcn5, active compounds read low 1.02 | locus YHR013C, strain ard1, active compounds read low 0.969 | locus YHR027C, strain rpn1, active compounds read low 1.01 | locus YHR030C, strain SLT2, active compounds read low 1.01 and 0.975 | locus YHR079C, strain IRE1 (second series), active compounds read low 0.997 | locus YHR079C, strain IRE1, active compounds read low 0.99 | locus YHR094C, strain hxt1, active compounds read low 0.988 | locus YHR129C, strain ARP1, active compounds read low 1.02 | locus YHR142W, strain chs7, active compounds read low 0.999 | locus YHR200W, strain rpn10, active compounds read low 1.01 | locus YIL066C, strain RNR3, active compounds read low 1.02 | locus YIL073C, strain SPO22, active compounds read low 1.02 | locus YIL125W, strain kgd1, active compounds read low 0.997 | locus YIR030C, strain dcg1, active compounds read low 0.994 | locus YJL092W, strain hpr5, active compounds read low 0.995 | locus YJL095W, strain BCK1 (second series), active compounds read low 1 | locus YJL095W, strain BCK1, active compounds read low 1.04 and 0.981 | locus YJL115W, strain asf1, active compounds read low 0.992 | locus YJL129C, strain trk1, active compounds read low 0.97 | locus YJL134W, strain LCB3, active compounds read low 1.01 | locus YJL154C, strain vps35, active compounds read low 0.991 | locus YJL164C, strain tpk1, active compounds read low 1 | locus YJL166W, strain qcr8, active compounds read low 1.02 | locus YJL168C, strain set2, active compounds read low 0.999 | locus YJL187C, strain SWE1 (second series), active compounds read low 1.02 | locus YJR043C, strain POL32, active compounds read low 1.03 | locus YJR066W, strain TOR1, active compounds read low 0.922
